RmlCD inh mix = RmlC and RmlD coupled enzyme inhibitors, primary screen, biochemical, 384-well, compound mixtures, retest | 110,000 compounds, 0.39% hits | inhibition, % at 5.5 µM | RmlC/RmlD coupled enzyme inhibition, 384-well mixture HTS | AID 1532, 2009; in the data active means inhibition above about 30%, passing the limit was not always enough; inconclusive means no clear call, values can overlap the other calls
HIV RNase H inh = HIV-1 RT RNase H inhibitors, primary screen, biochemical, fluorescence; RT-RNase H RNA/DNA duplex cleavage; Gag-Pol polyprotein (Human immunodeficiency virus type 1 group M subtype B (isolate …; inhibition, % at 10 µM; 65,000 compounds, 1.9% hits; in the data active means inhibition above about 50%
Starred values were filed as active, the others as inactive; ? = inconclusive; . = no result shown. The entries come from a sample that favours hits as a whole.

SMILES	RmlCD inh mix	HIV RNase H inh
O=C(Nc1cccc(-c2nc3ccccc3[nH]2)c1)c1cccc(NC(=O)c2ccco2)c1	13.5	63.9*
COc1ccc(-c2cnc(OC(C)(C)C)nc2OC(C)(C)C)cc1OC	-6.0	.
CN(C)CCCNS(=O)(=O)c1cc(Cl)ccc1Cl	1.8	6.1
Nn1c(-c2ccco2)n[nH]c1=S	-11.6	49.3
Cc1cc(=O)oc2cc(OCC(=O)OCC(=O)NCc3ccc4c(c3)OCO4)ccc12	36.7*	-2.8
O=C(Nc1ccc2nc(-c3cccs3)c(-c3cccs3)nc2c1)N1CCOCC1	-205.4	2.7
CNC(=O)[C@@]1(Cc2ccccc2)C=C[C@@H](C)N1C(C)=O	2.3	.
COc1ccc(N2CCn3c2nc2c3c(=O)n(CCCc3ccccc3)c(=O)n2C)cc1	.	60.0*
O=C(c1ccc(Cl)c(S(=O)(=O)NCc2ccccc2)c1)N1CCN(c2ccccn2)CC1	-14.7	.
O=C1CC(c2ccccc2)C(C(=O)Nc2ccccc2F)N1 (stereo unspecified)	.	-8.5
CCOC(=O)C1CCN(S(=O)(=O)c2cc(Br)cc3c2N(C(C)=O)C(C)C3)CC1 (stereo unspecified)	-11.3	-13.7
CC(=O)C1=C(C)Nc2ncnn2C1c1ccc(Cl)cc1 (stereo unspecified)	-5.2	-25.2
O=C(c1ccc(CNS(=O)(=O)c2ccccc2)cc1)N1CCN(c2ccccn2)CC1	.	62.6*
COC(=O)c1c(NC(=O)c2ccco2)sc(C)c1C	-27.9	9.0
COc1cccc2cc3c(=O)n(-c4ccccc4)nc-3oc12	-21.8	52.7*
CC1CCN(S(=O)(=O)c2ccc(NC(=O)Cc3ccccc3)cc2)CC1	-3.7	.
COc1ccc(-c2cn3c(C)c(C(=O)Nc4cccc(C)n4)sc3n2)cc1	-11.3	51.5*
O=C(O)c1ccccc1NCN1C(=O)C2CC=C(Cl)CC2C1=O (stereo unspecified)	37.4*	-8.7
COc1ccc(Oc2nc(Oc3ccc(OC)cc3)nc(Oc3ccc(OC)cc3)n2)cc1	-20.6	57.0*
Cc1ccc(-c2nnc3sc(C4COc5ccccc5O4)nn23)cc1 (stereo unspecified)	-12.0	-11.8
O=S(=O)(Cc1ccccc1)c1ccccc1-c1nnc(-c2ccccc2)o1	-13.3	.
CCOc1cc(C2CC(=O)c3c(ccc4ccccc34)N2)ccc1O (stereo unspecified)	-9.6	.
CC(=O)C[C@H]1c2cc(C(F)(F)F)ccc2S(=O)(=O)N1c1ccc(N(C)C)cc1	-5.4	.
COc1ccc(-n2c(-c3ccco3)n[nH]c2=S)cc1	13.0	57.1*
CCOC(=O)c1cnn(-c2nc(C)nc3sc4c(c23)CCC4)c1N	.	-6.9
SMILES	RmlCD inh mix	HIV RNase H inh
O=C(NCc1cccnc1)c1cn(CCc2ccccc2)nn1	3.7	-3.0
COC(=O)C(C)Sc1nc2c(c(-c3ccc(OC)cc3)c1C#N)-c1ccccc1C2=O (stereo unspecified)	-13.9	.
COC/C=C/C1=CC2=CC(=O)C(C)(OC(=O)c3cnc4ccccc4n3)C(=O)C2=CO1 (stereo unspecified)	-11.1	.
CCc1nc(SCC(=O)O)c(C#N)cc1C	-2.1	.
CCOC(=O)C1(C)NC(c2ccc(OC)cc2OC)C2C(=O)N(c3cccc(OC)c3)C(=O)C21 (stereo unspecified)	10.7	-3.7
c1ccc(-c2nnc(C3CC(c4ccncc4)=NO3)o2)cc1 (stereo unspecified)	-11.7	.
Cc1ccc(C2CC(c3cccs3)n3nc(N)nc3N2)cc1 (stereo unspecified)	4.7	-0.7
COc1ccc(CN(CCN2CCOCC2)C(=O)c2c(F)cccc2F)cc1OC	-5.0	61.6*
CCC(Sc1nc2cc3c(cc2c(=O)n1Cc1ccco1)OCO3)C(=O)Nc1cccc(OC)c1 (stereo unspecified)	8.2	59.8*
CCCC(=O)Nc1ccc(-c2nc3cc(C)c(C)cc3o2)c(O)c1	-189.5	58.2*
CCOC(=O)c1cc2c(=O)n3ccccc3nc2n(Cc2ccccc2)c1=N	30.7*	-23.9
CCCCn1c(=O)c(C(=O)c2ccccc2)nc2ccccc21	2.0	.
O=c1cc(CSc2nnc(-c3cccs3)n2Cc2ccccc2)nc2sc3ccccc3n12	-9.9	50.8*
Cc1oc(/N=C/c2c(O)ccc3ccccc23)c(C#N)c1C	.	73.4*
COC(=O)c1ccc(COC(=O)c2ccc(-n3cnnn3)cc2)o1	2.6	-21.8
CCC(Sc1nc2cc3c(cc2c(=O)n1Cc1ccco1)OCO3)C(=O)Nc1ccccc1OC (stereo unspecified)	5.5	6.3
Oc1ccccc1C(=S)N1CCCCC1	-2.3	53.3*
CCOc1ccc(C2CC(c3cccc(OC)c3OC)n3nnnc3N2)cc1Cl (stereo unspecified)	-1.7	-1.1
CCOC(=O)c1cnc(SCC(=O)Nc2cc(OC)cc(OC)c2)nc1N	7.0	-2.6
O=C(CSc1ccccn1)Nc1ccc(Br)cn1	-3.2	-23.4
O=C(NCCN1CCCCC1)c1ccc(=O)oc1	47.8*	-5.0
O=C(c1cc(-c2ccco2)on1)N1CCN(c2ccccc2)CC1	-12.6	-5.7
CC1(C)CN2C(=S)N(c3ccccc3)C(c3ccccc3)N2C1 (stereo unspecified)	-15.8	.
CCC(c1nnnn1Cc1ccc(OC)cc1)N(CCCO)Cc1cc2cc3c(cc2[nH]c1=O)OCO3 (stereo unspecified)	-2.5	.
Cc1cc(C)c(S(=O)(=O)NCc2cn3c(C)csc3n2)cc1C	2.2	-15.7
SMILES	RmlCD inh mix	HIV RNase H inh
COc1nc(Oc2ccc(C(=O)O)cc2)nc(Oc2ccc(C(=O)O)cc2)n1	-6.3	.
COCCCn1c(=N)c(C(=O)NCC2CCCO2)cc2c(=O)n3ccccc3nc21 (stereo unspecified)	69.4*	-0.1
CC(=O)N1c2ccccc2C(C)(C)C2CCC(C)CC21 (stereo unspecified)	-7.1	.
O=C(Nc1ccc(N2CCOCC2)cc1)c1ccncc1	13.5	.
CCOC(=O)C[C@H]1c2cc(F)ccc2S(=O)(=O)N1C1CCCC1	-7.3	.
CCn1c(CCNC(=O)c2cccs2)nnc1SCC(=O)c1ccc(OC)cc1	-6.5	57.4*
CCCCc1cc(=O)oc2c(CN(C)C)c(O)c(Cl)cc12	70.0*	-10.1
C=CCn1c(=N)c(C(=O)NCCCOC)cc2c(=O)n3cccc(C)c3nc21	50.1*	-25.1
COc1ccc(-c2nc3c(c(=O)n(C)c(=O)n3C)n2CC2CC(c3ccccc3)=NO2)cc1OC (stereo unspecified)	11.4	-10.5
CCOc1ccc(C2C(C#N)=C(N)N3C(=C2C#N)Sc2ccccc23)cc1 (stereo unspecified)	1.8	72.2*
Cc1cc(N2CCC(C)CC2)nc2cccc(O)c12	43.5	.
Cc1ccc(C2CC(=O)N3CN(Cc4ccco4)CSC3=C2C#N)cc1 (stereo unspecified)	72.5	25.6
COc1ccc(S(=O)(=O)N2Cc3ccccc3CC2C(=O)Nc2nccs2)cc1 (stereo unspecified)	7.1	.
Cc1occc1-c1nnc(SCC(=O)Nc2ccccc2)n1C(C)c1ccccc1 (stereo unspecified)	.	-52.6
c1ccc(Cc2nnc3sc(C4COc5ccccc5O4)nn23)cc1 (stereo unspecified)	-5.2	70.5*
Cc1ccc(-c2c(=O)n(OCc3ccccn3)c3ccccc3[n+]2[O-])cc1	-83.5	.
CCOCCn1c(SCCCc2ccccc2)nc2c1c(=O)[nH]c(=O)n2C	4.6	-40.5
CCn1c(COc2ccc3c(c2)CCCC3)nnc1SCC(=O)Nc1nccs1	10.3	61.9*
CCOc1ccccc1N(C(=O)CNC(=O)c1ccco1)C(C(=O)NC(C)(C)C)c1ccncc1 (stereo unspecified)	10.3	-12.3
CCOC(=O)c1ccc(-n2c(N)c(C(=O)NCc3ccco3)sc2=S)cc1	0.7	71.9*
O=C(Nc1nnc(-c2ccccc2)o1)c1nc2ccccc2s1	29.2	66.2*
